Experimental findings from PubChem BioAssay (NCATS) are described below.

Assay [1] can be described thus: qHTS profiling of the MIPE4 collection as inhibitors of Plasmodium falciparum (3D7) proliferation (AID 743344).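 Further: scaled between DMSO vehicle wells and 0.29 µM artemisinin as full inhibition.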 Conditions: P. falciparum 3D7 in erythrocytes, SYBR Green DNA fluorescence, 72 h; at 28.5 µM unless noted. Summed up:
(§1)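 Parasite DNA was quantified by SYBR Green I fluorescence (ex 485, em 535 nm) after overnight lysis in saponin/Triton buffer at room temperature. Cultures at 0.3% parasitemia and 2.5% hematocrit were first exposed to compound for 72 h at 37 C; signals were normalised to artemisinin (0.29 uM) and vehicle wells.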
Background: Quantitative high-throughput screening tests each substance at several concentrations.

Assay [2] can be described thus: qHTS profiling of the MIPE4 collection as inhibitors of Plasmodium falciparum (DD2) proliferation (AID 743345). Conditions: P. falciparum Dd2 in erythrocytes, SYBR Green DNA, 72 h; at 28.5 µM unless noted. Summed up: as §1

In assay [1], `C[C@H](NC(=O)[C@@H](O)c1cc(F)cc(F)c1)C(=O)N[C@@H]1C(=O)N(C)c2ccccc2-c2ccccc21` showed a parasite growth, % of DMSO control of 11%. The parasite growth remaining, % of DMSO control (lower = more inhibition) in assay [2] came out at 12.1%.

As to `O=C(Nc1nnc(-c2ccco2)o1)c1cc(-c2ccccc2)nc2ccccc12`, the parasite growth, % of DMSO control in assay [1] turned out to be 51.6%. This compound showed a parasite growth remaining, % of DMSO control (lower = more inhibition) in assay [2] of 94.4%.

For `CCOc1cc2ncc(C#N)c(Nc3ccc(OCc4ccccn4)c(Cl)c3)c2cc1NC(=O)C=CCN(C)C`, the parasite growth, % of DMSO control in assay [1] was found to be 7.93%. In assay [2], this compound registered a parasite growth remaining, % of DMSO control (lower = more inhibition) of 7.24%.

Compound `CN[C@H]1[C@@H](O)[C@@H]2O[C@@H]3O[C@H](C)CC(=O)[C@]3(O)O[C@@H]2[C@@H](NC)[C@H]1O` gave a parasite growth, % of DMSO control in assay [1] of 6.52%. For the same compound, in assay [2], the parasite growth remaining, % of DMSO control (lower = more inhibition) was found to be 85.6%.

For `C=CC(=O)Nc1ccc2ncnc(Nc3ccc(OCc4cccc(F)c4)c(Cl)c3)c2c1`, in assay [1], the parasite growth, % of DMSO control was determined as 6.97%. In addition, the parasite growth remaining, % of DMSO control (lower = more inhibition) in assay [2] was 19.9%.

Compound `Cc1cc(C(=O)NOCCO)c(Nc2ccc(I)cc2F)n(C)c1=O` came in with a parasite growth, % of DMSO control in assay [1] of 51.4%. In addition, the parasite growth remaining, % of DMSO control (lower = more inhibition) in assay [2] was found to be 87.7%.

For `COc1cc(C(=O)NC2CCN(C)CC2)ccc1Nc1ncc2c(n1)N(C1CCCC1)CCC(=O)N2C(C)C`, the parasite growth, % of DMSO control in assay [1] worked out at 5.76%. The parasite growth remaining, % of DMSO control (lower = more inhibition) in assay [2] stood at 7.51%.

In assay [1], `CC(=O)OCC(=O)[C@@]12N=C(C)O[C@H]1C[C@H]1[C@@H]3CCC4=CC(=O)C=C[C@]4(C)[C@@H]3[C@@H](O)C[C@@]12C` displayed a parasite growth, % of DMSO control of 89.5%. The compound further yielded a parasite growth remaining, % of DMSO control (lower = more inhibition) in assay [2] of 90%.

`O=C1c2c(O)cccc2[C@@H]([C@@H]2O[C@H](CO)[C@@H](O)[C@H](O)[C@H]2O)c2cc(CO)cc(O)c21` gave a parasite growth, % of DMSO control in assay [1] of 96.2%. In assay [2], the parasite growth remaining, % of DMSO control (lower = more inhibition) came out at 95.6%.

As to `NS(=O)(=O)OC[C@@H]1C[C@@H](n2ccc3c(N[C@H]4CCc5ccccc54)ncnc32)C[C@H]1O`, in assay [1], the parasite growth, % of DMSO control stood at 23.8%. In assay [2], the parasite growth remaining, % of DMSO control (lower = more inhibition) was 92.9%.

The compound `O=C1NC(=O)[C@@H](c2cn3c4c(cccc24)CCC3)[C@H]1c1c[nH]c2ccccc12` showed a parasite growth, % of DMSO control in assay [1] of 54.8%. This compound also registered a parasite growth remaining, % of DMSO control (lower = more inhibition) in assay [2] of 94.8%.
